Measurements reported in PubChem BioAssay (NCI).
Compounds without any hit were thinned out: in the full panel of roughly 79,000, 15% have a hit. Rule as the data show it: active = growth inhibition above about 70%; inactive = the rest.

Experiments:
[1] = NCI Yeast Anticancer Drug Screen. Data for the rad50 strain (AID 155);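 also: 0% = growth of vehicle-only cultures of the same strain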; details: S. cerevisiae rad50 strain growth inhibition; at 50.0 µM; active compounds read high
Summary of the method: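 A DNA repair-deficient yeast mutant serves as the test organism; compound-induced growth inhibition is calculated against vehicle-treated cells.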

[2] = NCI Yeast Anticancer Drug Screen. Data for the mec2-1 strain (AID 157); details: S. cerevisiae mec2-1 strain, at 50.0 µM, active compounds read high
Summary of the method: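 Vehicle-treated cultures served as reference for growth inhibition of compound-exposed mec2-1 yeast.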

[3] = NCI Yeast Anticancer Drug Screen. Data for the sgs1 mgt1 strain (AID 161);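 also: 0% = growth of cultures given vehicle only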; details: S. cerevisiae sgs1 mgt1 strain, at 50.0 µM, active compounds read high
Summary of the method: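 Read-out: growth inhibition vs vehicle controls. Cells: mutant yeast strain deficient in DNA damage repair.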

[4] = NCI Yeast Anticancer Drug Screen. Data for the cln2 rad14 strain (AID 165);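 also: 0% = growth equal to vehicle treated cultures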; details: S. cerevisiae cln2 rad14 strain, at 50.0 µM, active compounds read high
Summary of the method: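 Each compound was tested on cln2 rad14 yeast. Inhibition of growth was calculated against vehicle-exposed controls.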

[5] = NCI Yeast Anticancer Drug Screen. Data for the bub3 strain (AID 167); details: S. cerevisiae bub3 mutant strain, at 50.0 µM, active compounds read high
Summary of the method: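 Inhibition values come from growth of compound-treated mutant yeast normalised to vehicle-treated controls.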

[6] = NCI Yeast Anticancer Drug Screen. Data for the mlh1 rad18 strain (AID 175); details: S. cerevisiae mlh1 rad18 strain growth inhibition; at 50.0 µM; active compounds read high
Summary of the method: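 Vehicle-treated cultures served as the reference for growth inhibition in a yeast strain carrying DNA damage repair alterations exposed to each compound.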

Measured: growth inhibition

CC(C)(C)OC(=O)CC(c1ccccc1)c1ccccc1
inactive: [1] -11.5% | [2] -9.4% | [3] -8.7% | [4] -41.5% | [5] 49.1% | [6] -21.9%

CCCN1C(=O)c2cc(=O)[nH]c(O)c2C1C (stereo not given)
inactive: [1] -14.2% | [2] -10.9% | [3] -8.75% | [4] 9% | [5] -13.3% | [6] 0.4%

BrC1=NOC2c3cccc4cccc(c34)C12 (stereo not given)
inactive: [1] 2.4% | [2] 8.95% | [3] 19.6% | [4] 42% | [5] 34% | [6] 22.8%

CC(C)(C)C(=O)Oc1ccc(/C=C/C(=O)c2ccc(OC(=O)C(C)(C)C)cc2)cc1
inactive: [1] -5.45% | [2] -20.9% | [3] -28% | [4] -20.9% | [5] -22.9% | [6] -24.4%

CC(C)(OC(=O)c1ccc([N+](=O)[O-])cc1)C1CC1
inactive: [1] -12.1% | [2] 1.55% | [3] -23.6% | [4] -28.9% | [5] -11.1% | [6] -24.4%

C=CCN(CC=C)CNC(C)=O
inactive: [1] -9.7% | [2] -14.7% | [3] -8.4% | [4] -17% | [5] -7.55% | [6] -10.8%

CCn1cc(C(=O)C(=O)N(C)C)c2ccccc21
inactive: [1] 13.2% | [2] -7.75% | [3] -2.5% | [4] -3.35% | [5] 17.2% | [6] 1.95%

COc1ccc(OC)c2cc3c(cc12)C(=O)C(C)=C(C)C3=O
inactive: [1] 6.15% | [2] -2.55% | [3] 10.8% | [4] -30% | [5] -1.3% | [6] 7.7%

C/C(CC(c1ccccc1)c1ccccc1)=N\Nc1ccc([N+](=O)[O-])cc1[N+](=O)[O-]
inactive: [1] 13.4% | [2] 3.95% | [3] 14.4% | [4] 19.2% | [5] 7.4% | [6] 8.55%

C/C=C(/C)C(=O)O[C@@H]1c2c(C)coc2C(=O)[C@@]2(OC(C)=O)CCC[C@@](C)(O)[C@@]12C
inactive: [1] 26.8% | [2] 9.55% | [3] 24.3% | [4] 22.6% | [5] 39.4% | [6] 43.9%

O=C(Nc1ccc(C2=NCCN2)cc1)c1ccc(C(=O)Nc2ccc(C3=NCCN3)cc2)cc1
inactive: [1] -3.1% | [2] 7.45% | [3] 0.95% | [4] 2% | [5] 9.4% | [6] -19.6%

CCCC(=N)OCC
inactive: [1] -3.45% | [2] -27.4% | [3] -20.4% | [4] -0.45% | [5] 3.75% | [6] -5.05%

CC(=O)OC1COC(n2c(=S)n(-c3ccccc3)c(=O)c3cc(Br)ccc32)C(OC(C)=O)C1OC(C)=O (stereo not given)
inactive: [1] 1.9% | [2] -5.4% | [3] 8.45% | [4] 15.8% | [5] -3.85% | [6] -11.9%

CN(C)N=Nc1ccc(C(=O)N/N=C/c2ccccc2[N+](=O)[O-])cc1
inactive: [1] -13.8% | [2] 1.2% | [3] -16.6% | [4] -18.2% | [5] -14.7% | [6] -40.8%

O=C1OC(c2ccc(O)c(O)c2)(c2ccc(O)c(O)c2)c2ccccc21
inactive: [1] -27.9% | [2] -24.2% | [3] -27.1% | [4] 5.8% | [5] -21.7% | [6] -32.6%

COc1cc(C(Nc2ccccn2)c2cc3c(cc2O)OCO3)cc(OC)c1O (stereo not given)
inactive: [1] 28.2% | [2] 46.5% | [3] 39.3% | [4] 30.9% | [5] 15.7% | [6] 24.2%

Cc1c(-c2ccc3c(c2)OCO3)sc(N)c1C#N
inactive: [1] 5% | [2] -15.5% | [3] 12.2% | [4] 4.25% | [5] 20.6% | [6] -7.75%

CC(C)CCCC(C)C1CCC2C3CC([N+](=O)[O-])=C4CC(O[N+](=O)[O-])CCC4(C)C3CCC12C (stereo not given)
inactive: [1] 50.4% | [2] 20.1% | [3] 37.1% | [4] 23.6% | [5] 1.95% | [6] 20.2%

CC(=O)OCC1OCOC2C(COC(C)=O)OCOC12 (stereo not given)
inactive: [1] 3.55% | [2] 2.6% | [3] -8.15% | [4] -24.4% | [5] 3.85% | [6] -8.5%

COc1ccc(O)c(/C=N/NC(N)=S)c1
inactive: [1] 23.8% | [2] -24.8% | [3] -4.45% | [4] -115% | [5] -24.8% | [6] -11.4%

O=C1CC[C@@H](C(=O)Nc2cccc3ccccc23)N1
inactive: [1] -7.15% | [2] 8.45% | [3] 8.5% | [4] -24.4% | [5] 10.6% | [6] 21.2%

O=[N+]([O-])c1ccc2c(Cl)c3ccccc3nc2c1
inactive: [1] 20.1% | [2] 24.1% | [3] 2% | [4] 17.6% | [5] 34.2% | [6] 16.6%

CC(C(=O)c1ccccc1)C(c1ccccc1)N1CCOCC1 (stereo not given)
inactive: [1] 2.1% | [2] -7.5% | [3] -16.3% | [4] 3.25% | [5] 6.35% | [6] -5.15%

ONc1ccc(Cl)cc1
inactive: [1] -8.85% | [2] -11.8% | [3] -2.7% | [4] -10.8% | [5] 21.1% | [6] -6.6%

NC(=O)C(F)(F)c1ccccc1
inactive: [1] 2.3% | [2] -12.8% | [3] 14.8% | [4] 10.1% | [5] 21.4% | [6] 9.8%

CC1OC(n2cc(F)c(=O)[nH]c2=O)CCC1O (stereo not given)
inactive: [1] 7% | [2] 10.2% | [3] 33.2% | [4] -10.1% | [5] -29.2% | [6] -60.5%

CCOC(=O)c1cc(C)nc(Cl)c1[N+](=O)[O-]
inactive: [1] 19.4% | [2] 5.9% | [3] 4.35% | [4] 0.65% | [5] -3.45% | [6] 6.95%

O=C1NC(C(=O)O)CC1O (stereo not given)
inactive: [1] 4.1% | [2] 23.9% | [3] 5.05% | [4] 14.2% | [5] 17.9% | [6] 17.6%

Cc1cc(O)c([N+](=O)[O-])c(C)c1[N+](=O)[O-]
inactive: [1] 2.2% | [2] 35.2% | [3] 3.5% | [4] 41.2% | [5] 39.3% | [6] 0.25%

C/C(=C\c1ccccc1)C(=O)c1ccccc1
inactive: [1] -0.45% | [2] 3.85% | [3] 1.3% | [4] -3.15% | [5] 3.45% | [6] 20%

CCC(=O)NCCO
inactive: [1] -26.9% | [2] -17.7% | [3] -5.65% | [4] -103% | [5] -9% | [6] -5.25%

C[N+]1(CC(O)C[N+]2(C)CCCCCC2)CCCCCC1
inactive: [1] 11.3% | [2] 14.1% | [3] -7.65% | [4] -6.2% | [5] -2.9% | [6] 32.8%

Clc1cc(Cl)cc(C=NC23CC4CC(CC(C4)C2)C3)c1
inactive: [1] -13.8% | [2] -31.2% | [3] -40.5% | [4] -20% | [5] -24.4% | [6] -11%

NNC(=O)/C(=C/c1ccc(Cl)cc1Cl)NC(=O)c1ccccc1
inactive: [1] 45% | [2] 35.3% | [3] 39.3% | [4] 60.4% | [5] 66.8% | [6] 54.5%

C[C@]12CCC(=O)C=C1CC[C@@H]1C2CC[C@]2(C)NC(=O)C(C#N)CC12 (stereo not given in full)
inactive: [1] -29.1% | [2] -10.2% | [3] -14.9% | [4] -23.9% | [5] -15.2% | [6] -9.6%

COC(=O)C(C(=O)C(=O)Nc1nc2ccc([N+](=O)[O-])cc2s1)c1nc2ccc(Cl)cc2[nH]c1=O (stereo not given)
inactive: [1] 10.3% | [2] 17.5% | [3] 21.4% | [4] 26.8% | [5] 15% | [6] -3.1%

Cc1c(Cl)cc([N+](=O)[O-])cc1Cl
inactive: [1] -13.2% | [2] 13.7% | [3] -11.8% | [4] 17.1% | [5] -3.45% | [6] 5.25%

C1=CCC(C(Nc2nncs2)Nc2nncs2)CC1 (stereo not given)
inactive: [1] 6.25% | [2] 3.95% | [3] 19.6% | [4] 7.05% | [5] -24.9% | [6] 9.25%

CCCCN(CCCC)CC1OCCO1
inactive: [1] -6.35% | [2] -0.5% | [3] -2.45% | [4] -16.6% | [5] 2.7% | [6] -2.6%

Nc1ccc(Cc2ccc(N)c(Br)c2)cc1Br
inactive: [1] -0.75% | [2] 13.9% | [3] 25.1% | [4] -19.3% | [5] -14.8% | [6] 32.4%

COc1ccc(C=O)c(C)c1
inactive: [1] -4.05% | [2] -30.1% | [3] 4.15% | [4] 15.3% | [5] -15.8% | [6] -5.45%

Oc1cc2oc3cc(O)c(O)cc3c2cc1O
inactive: [1] 7% | [2] 10.4% | [3] 9.85% | [4] 35.4% | [5] 6.1% | [6] 23.9%

Cc1cccc(C)c1NC(=S)NC=C(C(N)=O)C(N)=O
inactive: [1] -26.1% | [2] -23.6% | [3] 12.7% | [4] 3.1% | [5] -14.4% | [6] 10.6%

O=C(Nc1cccc([N+](=O)[O-])c1)N1CCCC1
inactive: [1] -7.1% | [2] -16.4% | [3] -7.75% | [4] -3.9% | [5] -7.5% | [6] -20.6%

CC(C)=C(OC(=O)c1ccccc1)C(C)(CC(C)(C)C)C(C)(C)C (stereo not given)
inactive: [1] 13.1% | [2] -55.3% | [3] -10.3% | [4] -100% | [5] -26.5% | [6] 19.4%
